Structures are written as SMILES. Records with an inconclusive call do not appear. A number with no mark means an inactive call. Calls of active or inactive are those of the source. Calls follow the shape of the full dose curve.
% is scaled to controls: 0 for no effect and ±100 for the full control effect.

Nucleoprotein (Lymphocytic choriomeningitis virus (strain Armstrong)), sequence (P09992 whole entry, looked up): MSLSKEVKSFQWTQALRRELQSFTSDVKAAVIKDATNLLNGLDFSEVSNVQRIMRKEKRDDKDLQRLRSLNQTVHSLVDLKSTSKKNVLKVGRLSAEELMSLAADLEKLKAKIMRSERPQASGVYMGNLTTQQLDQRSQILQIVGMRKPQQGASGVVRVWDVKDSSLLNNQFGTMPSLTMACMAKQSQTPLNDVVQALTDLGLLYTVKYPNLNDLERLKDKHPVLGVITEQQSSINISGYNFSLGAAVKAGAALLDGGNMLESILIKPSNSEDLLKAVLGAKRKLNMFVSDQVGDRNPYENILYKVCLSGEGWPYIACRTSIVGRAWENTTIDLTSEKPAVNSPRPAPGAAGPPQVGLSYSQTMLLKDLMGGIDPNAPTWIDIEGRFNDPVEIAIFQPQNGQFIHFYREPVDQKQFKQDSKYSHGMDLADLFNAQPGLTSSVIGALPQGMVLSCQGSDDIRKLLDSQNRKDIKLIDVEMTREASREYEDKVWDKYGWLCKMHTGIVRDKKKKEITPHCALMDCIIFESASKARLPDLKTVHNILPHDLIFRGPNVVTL

This assay addresses Nucleoprotein (Lymphocytic choriomeningitis virus (strain Armstrong)) (UniProt P09992). The experiment in a line: qHTS for Inhibitors of the Functional Ribonucleoprotein Complex (vRNP) of Lymphocytic Choriomeningitis Arenaviruses (LCMV): LCMV Primary Screen - GLuc reporter signal (AID 1347086). Also: nearly all actives have a fitted effect of over 70% in size. As to conditions: LCMV minigenome vRNP cell assay, Gaussia luciferase reporter; series mostly up to 57.5 µM; activity change, negative = inhibition: at the top concentration. (Quantitative high-throughput screening tests each substance at several concentrations.)
With `COCCc1ccccn1`, the “activity change, negative = inhibition” value is 19.1%.

In the case of `O=c1cc[nH]c(=S)[nH]1`, the “activity change, negative = inhibition” value was -20%.

For the molecule `CC(=O)[C@H]1CC[C@H]2[C@@H]3C[C@H](C)C4=CC(=O)CC[C@]4(C)[C@H]3[C@@H](O)C[C@]12C`, the “activity change, negative = inhibition” value is 13.8%.

As to `O=C(N/N=C/c1ccccc1O)c1ccncc1`, the “activity change, negative = inhibition” value is 0.884%. Still for that read-out and setting: the value for `CN=C(N)NC(=O)Nc1c(C)cccc1C` was -2.71%; that for `COc1cc(NS(=O)(=O)c2ccc(N)cc2)nc(C)n1` was 1.58%. As for `O=c1[nH]c(=O)n([C@H]2C[C@H](O)[C@@H](CO)O2)cc1Br`, the Potency result was “inactive”.

Take `OCc1ccc(Cl)cc1Cl`: the “activity change, negative = inhibition” value is 1.78%.

For the molecule `CO/N=C(/C(=O)N[C@@H]1C(=O)N2C(C(=O)OCOC(=O)C(C)(C)C)=C(C)CS[C@H]12)c1csc(N)n1`, the “activity change, negative = inhibition” value was 15%.

On to `N[C@@H](COP(=O)(O)O)C(=O)O`, for which the Potency result was “inactive”. Turning to `O=C(O)CN(CCN(CC(=O)O)CC(=O)O)CCN(CC(=O)O)CC(=O)O`, the Potency entry was “inactive”. For the molecule `CN[C@@H]1[C@H](O)[C@H](NC)[C@H]2O[C@@]3(O)C(=O)C[C@@H](C)O[C@H]3O[C@@H]2[C@H]1O`, the “activity change, negative = inhibition” value was 13.6%. Still for that read-out and setting: the value for `Cc1ccc(C(=O)C(C)CN2CCCCC2)cc1` (stereo not given) was 0.627%; that for `CCc1cccc(CC)c1NC(=O)CN(CC(=O)O)CC(=O)O` was 16.6%. With `O=C(O)c1cc(=O)c2c(OCC(O)COc3cccc4oc(C(=O)O)cc(=O)c34)cccc2o1`, the Potency entry was “inactive”.

The values are drawn from PubChem BioAssay (NCATS).
